{"source": "PubChem BioAssay (Tox21)", "note": "Records with an inconclusive call do not appear. Unmarked numbers belong to inactive results. Calls follow the shape of the dose curve; as a rule, active = well fitted activation curve with a large enough effect in the signal ratio in the repeat runs (not every such curve was filed as active); inconclusive = weak or mixed curves; inactive = flat fitted curve, though single readings scatter; the % refers to the signal ratio. % is scaled to controls: 0 for no effect and ±100 for the full control effect.", "data": [{"assay": "qHTS assay to identify small molecule agonists of the hypoxia (HIF-1) signaling pathway (AID 1224846)", "settings": "HRE-bla ME-180 cells, beta-lactamase ratio, 17 h; series mostly up to 76.8 µM; activation: at the top concentration", "source_text": "U.S. Tox21 Program National Center for Advancing Translational Sciences [NCATS] NIH Chemical Genomics Center [NCGC] U.S. Environmental Protection Agency [EPA] National Institutes of Environmental Health Sciences [NIEHS] National Toxicology Program [NTP] U.S. Food and Drug Administration [FDA] Tox21 Assay Overview: Hypoxia-inducible factor-1 (HIF-1) is the major hypoxia-regulated transcription factor that controls cellular responses to low oxygen concentration. HIF-1 is composed of two subunits: hypoxia responsive HIF-1-alpha and constitutively expressed HIF-1-beta, which is also known as aryl hydrocarbon receptor nuclear translocator. During hypoxic conditions, HIF-1-alpha heterodimerizes with HIF-1-beta and translocates into the nucleus where the HIF-1 complex binds to the hypoxia-response element (HRE) and activates expression of target genes such as VEGF (vascular endothelial growth factor). The HIF-1 pathway is essential to normal growth and development, and is involved in the pathophysiology of cancer, inflammation, and ischemia. Using a beta-lactamase reporter-gene under control of the hypoxia response element, a cell-based assay [CellSensor(TM) HRE-bla ME-180 from Life Technologies, Carlsbad, CA] was used to measure hypoxia-induced signaling. Tox21 10K library compounds were measured for their ability to induce the reporter gene activity.\nTox21 Assay Protocol Summary: HRE-bla ME-180 cells were dispensed at 2,000 cells per well in 6 uL of assay medium containing 0.5% dialyzed FBS into black wall/clear-bottom 1536-well plates using a Multidrop Combi (Thermo Scientific, Waltham, MA) dispenser. After the assay plates were incubated at 37C and 5% CO2 for 5 hrs, 23 nL of compounds dissolved in DMSO, positive controls or DMSO only was transferred to each well of the assay plate using a Pintool station (Kalypsys, San Diego, CA). The assay plates were incubated at 37C and 5% CO2 for 17 hrs. One uL of LiveBLAzerTM B/G FRET substrate (CCF4-AM) (Life Technologies) was added to each well using a Flying Reagent Dispenser (Aurora Discovery, San Diego, CA).", "values": [{"smiles": "COc1ccnc2c1CCCCC2S(=O)c1nc2ccccc2[nH]1", "note": "(stereo not given)", "activation": "-0.442% [at 35.5 µM]"}, {"smiles": "CC(COc1ccccc1)NC(C)C(O)c1ccc(O)cc1", "note": "(stereo not given)", "activation": "-0.627% [at 35.5 µM]"}, {"smiles": "CC(=O)Nc1ccccc1O", "activation": "-1.38%"}, {"smiles": "CCOC(=O)CC(O)(CC(=O)OCC)C(=O)OCC", "activation": "-0.984%"}, {"smiles": "CO[C@@H]1[C@@H](O[C@@H]2O[C@H](C)[C@@H](O[C@H]3C[C@@](C)(O)[C@@H](O)[C@H](C)O3)[C@H](N(C)C)[C@H]2O)[C@@H](CC=O)C[C@@H](C)[C@@H](O[C@@H]2CC[C@H](N(C)C)[C@@H](C)O2)/C=C/C=C/C[C@@H](C)OC(=O)C[C@H]1OC(C)=O", "activation": "0.524% [at 35.5 µM]"}, {"smiles": "COc1ccc(C(=O)c2ccc(C)cc2)c(O)c1", "activation": "1.34%"}, {"smiles": "O=C(NC1CCN(CCc2c[nH]c3ccccc23)CC1)c1ccccc1", "activation": "1.02% [at 35.5 µM]"}, {"smiles": "O=C(OCCOCCOCCOC(=O)c1ccccc1)c1ccccc1", "activation": "-0.128%"}, {"smiles": "C=CC(C)(O)CC/C=C(/C)CCC=C(C)C", "note": "(stereo not given)", "activation": "0.174%"}, {"smiles": "C[Si](C)(C)O[Si](C)(C)O[Si](C)(C)C", "activation": "-0.698%"}, {"smiles": "C[C@]12CCC(=O)C=C1[C@@H]1C[C@@H]1[C@H]1[C@@H]3[C@@H]4C[C@@H]4[C@@]4(CCC(=O)O4)[C@@]3(C)CC[C@@H]12", "activation": "-1.97% [at 35.5 µM]"}, {"smiles": "CC1=C(C)C(=O)C(CCCCC#CCCCC#CCO)=C(C)C1=O", "activation": "0.9% [at 35.5 µM]"}, {"smiles": "CCCC(=O)OCCC(C)C", "activation": "-0.532%"}, {"smiles": "O=C(O)CCc1nc2ccccc2[nH]1", "activation": "2.03% [at 35.5 µM]"}, {"smiles": "COC=O", "activation": "-0.206% [at 7.01 µM]"}, {"smiles": "Sc1nc(S)nc(S)n1", "activation": "0.934% [at 35.5 µM]"}, {"smiles": "O=c1[nH][nH]c2ccccc12", "activation": "-0.427%"}, {"smiles": "CC(=O)c1cccnc1", "activation": "0.474%"}, {"smiles": "C=CC(C)CCC=C(C)C", "note": "(stereo not given)", "activation": "-0.109%"}, {"smiles": "COc1ccc(CN(CCN(C)C)c2ncccn2)cc1", "activation": "0.195% [at 35.5 µM]"}, {"smiles": "O=C(C1CCCCC1)N1CC(=O)N2CCCc3ccccc3C2C1", "note": "(stereo not given)", "activation": "-0.202% [at 35.5 µM]"}, {"smiles": "O=c1c2ccccc2oc2ccccc12", "activation": "-0.604%"}, {"smiles": "CCCC1CCCC(=O)O1", "note": "(stereo not given)", "activation": "-1.21%"}, {"smiles": "C=C[Si]1(C)O[Si](C)(C=C)O[Si](C)(C=C)O[Si](C)(C=C)O1", "note": "(stereo not given)", "activation": "0.343%"}, {"smiles": "O=C(Cl)c1cc(Cl)cc(Cl)c1", "activation": "0.444%"}, {"smiles": "CC(=O)Nc1cccc(N)c1", "activation": "2.04%"}, {"smiles": "Cc1c(Cl)cccc1[N+](=O)[O-]", "activation": "0.309%"}, {"smiles": "CC1=C(C)C(=O)C(C(CCCCCC(=O)O)c2ccccc2)=C(C)C1=O", "note": "(stereo not given)", "activation": "-1.69% [at 35.5 µM]"}, {"smiles": "CC(C)(C)N", "activation": "0.0409%"}, {"smiles": "CC(C)CCCCCCCOC(=O)c1ccc(C(=O)OCCCCCCCC(C)C)c(C(=O)OCCCCCCCC(C)C)c1", "activation": "-0.971%"}, {"smiles": "CCCc1ccc(OC)cc1", "activation": "-0.109%"}, {"smiles": "Nc1cccc2c(=O)[nH][nH]c(=O)c12", "activation": "0.37%"}, {"smiles": "O=C(Cl)c1ccc(F)c(Cl)c1", "activation": "-0.868%"}, {"smiles": "O=[N+]([O-])c1cccc(I)c1", "activation": "0.242%"}, {"smiles": "Cc1c(-c2cccnc2)c2ccccc2n1CCCCC(=O)O", "activation": "0.662%"}, {"smiles": "Cc1ccc2ccccc2c1[N+](=O)[O-]", "activation": "-0.614%"}, {"smiles": "O=c1[nH]nc(-c2ccc([N+](=O)[O-])o2)o1", "activation": "-0.0331%"}, {"smiles": "O=P(c1ccccc1)(c1ccccc1)c1ccccc1", "activation": "-0.672%"}, {"smiles": "OCCCO", "activation": "-0.494%"}, {"smiles": "C=CCCC", "activation": "0.233%"}]}]}
